H9c2 TAG inh = inhibitors of triacylglycerol accumulation. H9c2 cells, Nile Red lipid (TAG) fluorescence; cells loaded with 200 µM oleic acid. inhibition, % at 12.5 µM. 230,000 compounds, 0.66% hits;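 active means pattern-corrected inhibition of lipid staining of at least 50% with the nuclear-stain viability signal not falling by more than 50%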;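 further: 0% = DMSO wells and 100% = triacsin C control wells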
CRFR2-BP ag = agonists of human CRF-binding protein/CRF-R2 receptor complex; HEK293 CRF-R2/CRF-BP, calcium dye fluorescence (FLIPR); percent of saturating CRF peptide response; AID 588473; 350,000 compounds, 0.46% hits; activation, % at 13.2 µM;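 active means activation of at least 50%, plus an integration ratio under a set limit after plate pattern correction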;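 further: plate controls were neutral control wells without compound for no effect and CRF at EC100 for full effect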
Cardio protect = myocardial damage modulation in H9c2 cells; H9c2 cardiomyocytes, H2O2 injury protection, ATPLite, 2 h; protection from H2O2 cell death, % at 20 µM; 360,000 compounds, 0.63% hits;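 active means compounds giving at least 50% protection of heart cells from peroxide-induced death in the single-dose screen, raw or plate-pattern-corrected value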;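 further: 0% = DMSO wells with peroxide and 100% = DMSO wells without peroxide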
SKN-1 block = blocks SKN-1 activity in C. elegans; C. elegans VP596 Pgst-4::GFP/RFP ratio, acrylamide-induced, 24 h; inhibition, % at 21.8 µM; 360,000 compounds, 0.49% hits; AID 624304;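 active means interference check ratio from 0.5 to 1.5 plus GFP to RFP signal ratio inhibition reaching or exceeding a fixed threshold, cut at about 30% in these data, passing the limit was not always enough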
CRFR2-BP antag = CRF-BP/CRF-R2 complex antagonism | HEK293 CRF-R2/CRF-BP, CRF-induced calcium fluorescence | inhibition, % at 11.8 µM | 350,000 compounds, 0.59% hits | AID 588475;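 active means inhibition of the ligand-induced calcium signal above about 50% at the single tested concentration, limit read from the data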
iPSC survival up = increases survival of single human iPS cells. AID 602274. hiPSC single-cell survival, ATPlite luminescence; 100% = ROCK inhibitor wells, 0% = DMSO. survival enhancement, % at 20 µM. 360,000 compounds, 0.044% hits; in the data active means survival enhancement above about 18%;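 further: cells exposed to compounds for 16 hours before the ATP read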
* hit, by the source's call; x = no result shown. In the library only some 2.5% were active in any assay of this set; here they are far more common.

SMILES | H9c2 TAG inh | CRFR2-BP ag | Cardio protect | SKN-1 block | CRFR2-BP antag | iPSC survival up
O=C(COc1ccccc1F)N1CCN(CCN2C(=O)c3cccc4cccc(c34)C2=O)CC1 | -3.3 | -0.1 | 24.5 | -6.3 | 69.5* | -0.5
CC1=Nc2ccccc2/C1=C/c1c(O)[nH]c(=O)[nH]c1=O | 1.0 | -1.6 | 0.2 | 36.1* | 6.0 | -0.4
CN(C)c1ccc(/C=C/[N+](=O)[O-])cc1 | 3.8 | 100.6* | 14.4 | 39.9* | -117.5 | -3.1
C=C1C(=O)O[C@@H]2C[C@@H](C)[C@@H]3C=CC(=O)[C@@]3(C)[C@@H](OC(=O)CC(=O)O[C@H]3[C@@H]4C(=C)C(=O)O[C@@H]4C[C@@H](C)[C@@H]4C=CC(=O)[C@]43C)[C@H]12 | x | 4.3 | -9.7 | -8.0 | 8.3 | 4.2
COc1cc(/C=C/c2nc3ccccc3c(=O)n2-c2ccc(O)cc2)ccc1O | x | 2.0 | 66.1* | -3.0 | -10.3 | -0.5
Cc1c(C(=O)Nc2ccccc2)c2cc(O)ccc2n1Cc1ccccc1 | -11.3 | -4.9 | -7.7 | 14.1 | -9.7 | 1.7
COc1ccc2c(c1)NP(=S)(c1ccccc1)N2C (stereo unspecified) | -11.8 | -1.2 | -8.1 | 54.3* | 3.1 | 0.1
CC1=C(C)CC2(C(=O)NC(=S)NC2=O)C(C)C1 (stereo unspecified) | -2.1 | 150.5* | 2.0 | 21.8 | -140.2 | -0.6
Clc1ccc(C2NCCc3[nH]cnc32)cc1 (stereo unspecified) | x | 0.1 | 3.4 | -6.9 | -6.1 | 0.6
CCOC(=O)C(O)(c1ccc(N=c2ccccn2C)cc1)C(F)(F)F (stereo unspecified) | -11.3 | 0.2 | -2.8 | 23.2 | 0.7 | -0.6
Cc1cc(N2C(=O)C3CCCN3C2c2ccccc2)no1 (stereo unspecified) | 1.1 | 4.5 | -3.4 | 14.6 | -20.1 | 0.4
Cn1c(O)c(C=NC2CCN(Cc3ccccc3)CC2)c(=O)n(C)c1=O | 9.3 | -3.3 | 2.8 | 10.4 | 14.0 | 0.1
N#Cc1cn(C2OC(CO)C(O)C2O)c2ncnc(N)c12 (stereo unspecified) | 89.8* | 0.6 | 5.4 | 9.0 | 8.3 | -2.5
NC(=O)c1cn(C2OC(CO)C(O)C2O)c2ncnc(N)c12 (stereo unspecified) | 47.9 | -0.5 | -5.3 | 1.5 | 0.6 | -0.7
COc1ccc(-n2c(=O)[nH]c3ccccc3c2=O)c(OC)c1 | 12.9 | 2.1 | -1.8 | 5.4 | -2.8 | -2.9
Cn1c(=O)c2c(nc(N/N=C/c3c(O)n(C4CCCCC4)c(=S)[nH]c3=O)n2C)n(C)c1=O | -0.3 | 1.3 | 67.7* | -4.3 | -4.5 | 0.2
COC1CC2C=C(C)C=CC=CC(=O)NC(c3ccccc3)CC=CCCC(O)CC(=O)C2=C1O (stereo unspecified) | x | x | -20.0 | 5.6 | x | -2.1
Cc1ccc2c(c1)Oc1ccccc1N=C2 | 0.4 | 0.8 | 1.7 | 19.6 | 65.0* | -0.8
CN1C(=O)C(=Cc2cn(CC(=O)N3CCCC3)c3ccccc23)C(=O)N(C)C1=O | x | 16.3 | 6.3 | -5.1 | 0.5 | 0.1
C/C(=C\c1ccc(N(C)C)cc1)[N+](=O)[O-] | x | 5.8 | -17.2 | 42.4* | 1.3 | 0.9
COc1ccc(-n2c(/C=C/c3ccc(O)c(O)c3)nc3ccccc3c2=O)cc1 | x | 3.4 | 56.6* | 13.9 | -5.5 | -0.3
Cc1ccc(N2C(=O)NC(=O)/C(=C\c3ccoc3)C2=O)cc1 | 3.7 | 53.6* | -1.4 | 17.3 | -75.9 | -0.7
CN1CC=C2C(C#N)=C(N)C(C#N)(C#N)C(c3ccncc3)C2C1 (stereo unspecified) | -21.7 | 14.0 | 0.1 | 39.7* | -0.7 | -0.9
O=[N+]([O-])c1ccc(N(CCO)CCO)c2c1no[n+]2[O-] | 77.4 | 10.9 | -6.8 | 47.4* | -13.9 | -5.8
CC(=O)Nc1ccc(S(=O)(=O)N2Cc3ccccc3-n3nncc3C2)cc1 | -23.4 | 1.6 | -23.3 | 2.0 | -5.7 | 0.1
SMILES | H9c2 TAG inh | CRFR2-BP ag | Cardio protect | SKN-1 block | CRFR2-BP antag | iPSC survival up
C[C@]12CC[C@@H]3c4ccc(O)c(O)c4CC[C@H]3[C@@H]1CC[C@@H]2O | -7.0 | 2.3 | 121.2* | 4.9 | -52.5 | -4.0
CN1C(=O)C(=Cc2cn(CC(=O)N3CCCCC3)c3ccccc23)C(=O)N(C)C1=O | x | 0.6 | 9.3 | 40.9* | 1.7 | 0.3
CN1C[C@@H]2C[C@@H](c3cccn3-c3ccccn3)N3CCC[C@@]23C1=O | 2.1 | -0.6 | -7.9 | 5.0 | -1.9 | 0.2
N#Cc1c(Br)n(C2OC(CO)C(O)C2O)c2ncnc(N)c12 (stereo unspecified) | 52.1* | 0.2 | -0.3 | 17.6 | -4.3 | -4.1
CCCC[C@@H](C)C[C@@H](C)C(=O)N(C)[C@@H](CC(C)C)C(=O)N[C@H](C(=O)N(C)[C@H](C(=O)N1C[C@@H](O)C[C@H]1C(=O)N1C(=O)C=C[C@@H]1C)C(C)C)C(C)OC(C)=O (stereo partly specified) | 104.7 | -1.8 | -9.2 | -19.1 | -28.0 | -4.2
C=C1C(=O)OC2CC(C)C3C=CC(=O)C3(C)C(O)C12 (stereo unspecified) | 72.2 | -2.1 | -16.9 | -11.2 | 5.7 | 50.0*
CC(=O)OC1CCC2(C)C(CCC3C4CC(N5CC5)C(C(C)=O)C4(C)CC(=O)C32)C1 (stereo unspecified) | 35.6 | 2.1 | -2.3 | -0.4 | 20.7 | 1.4
NC(=O)c1c(Br)n(C2OC(CO)C(O)C2O)c2ncnc(N)c12 (stereo unspecified) | 42.8 | 0.2 | -2.3 | 3.9 | -4.9 | -1.7
CN(C)c1ccc(C=C2C(=O)NC(=O)NC2=O)cc1 | -3.1 | -0.8 | 14.9 | 13.2 | -28.2 | -0.2
CC(=O)c1ccc2c(c1)C1C(Cl)C(Sc3ccccc3[N+](=O)[O-])CC1C(c1ccccc1[N+](=O)[O-])N2 (stereo unspecified) | -43.3 | 0.6 | 35.5 | 42.4* | -63.0 | 2.9
C=C1C(=O)O[C@@H]2C[C@@H](C)[C@@H]3C4OC4C(=O)[C@@]3(C)[C@@H](O)[C@H]12 (stereo partly specified) | 110.5* | 0.2 | -13.8 | 6.4 | 30.0 | 8.5
CCOC(=O)Cn1cc(C=C2C(=O)N(C)C(=O)N(C)C2=O)c2ccccc21 | x | 66.1* | 7.6 | -10.3 | -48.6 | -0.4
CCOC(=O)c1cc2ccccc2n1C1CCN(Cc2ccccc2)CC1 | x | x | x | 0.2 | x | -1.1
O=c1c2ccccc2nc(/C=C/c2ccc3c(c2)OCO3)n1-c1ccccc1 | x | -3.1 | 38.7 | 2.9 | 4.7 | 3.0
C[C@]12CC[C@H]3[C@@H](CCC4=CC(=O)CC[C@@H]43)[C@@H]1CC[C@@H]2O | x | 0.8 | 7.1 | 8.8 | 8.2 | -1.4
COc1ccc(-n2nnnc2C(c2cccs2)N2CCC3(CC2)C(=O)NCN3c2ccccc2)cc1 (stereo unspecified) | x | x | 4.6 | 7.5 | x | 2.4

From PubChem BioAssay
